From ChEMBL document CHEMBL1157539, “Thousands of chemical starting points for antimalarial lead identification” (Nature, 2010) come the findings set out here.

As a reminder, the Inhibition is the relative decrease from the control value, in per cent. Higher therefore signals a response far below the control.

The subject of one assay is Plasmodium falciparum. Put plainly: GSK_TCMDC: Inhibition of Plasmodium falciparum 3D7 in whole red blood cells, using parasite LDH activity as an index of growth. Test compounds present at 2uM. In kind it is functional.
The compound `Cl.Cn1ncc2c3c(CCN4CCC(NCc5ccc6c(c5)NC(=O)CO6)CC4)c(Cl)cnc3ccc21` had an Inhibition of 100%. Same read-out and setting: with `Nc1ncc(-c2ccsc2)cc1-c1nc2ccccc2[nH]1` the figure was 99%; with `O=C(NCc1ccc(F)cc1)Nc1ccc(-c2cccc(-c3nc4cc(F)ccc4[nH]3)c2)cc1`, 100%; with `Cc1ccc2[nH]c(C3CCCNC3)c(-c3ccncc3)c2c1` (configuration not stated), 100%.

For the compound `O=C(/C=C/c1ccc(Cl)c(Cl)c1)NCCCCCN1CCC(n2c(=O)[nH]c3ccccc32)CC1`, the Inhibition is 97%. On the same count and under the same terms, the result for `Br.CCCc1cccc(OC)c1OCCCON1C(N)=NC(N)=NC1(C)C` reads 94%. The compound `Cc1cccc2sc(N(CCCn3ccnc3)C(=O)C=Cc3cccs3)nc12.Cl` came in with an Inhibition of 91%. The same measure, in the same setting: the result for `CN(C)CCCN(C)c1cccc2c1nc(-c1cccnc1)n2CCNCc1ccccc1.O=C(O)C(F)(F)F` reads 89%. Regarding `Nc1nc(N)c2c(Oc3cccc4ccccc34)cccc2n1`, the Inhibition came to 96%. The same measure, in the same setting: the result for `CN1CCC(c2nc(N)no2)C1.O=C(O)C(=O)O` (configuration not stated) reads 95%; that for `COc1ccc2nccc([C@@H](O)CN3CCC(NCc4nc5c(OCc6ccccc6)cccc5[nH]4)CC3)c2c1.O=C(O)C(=O)O`, 100%; that for `CCN1CCN(C(=O)NC(C(=O)N(C)Cc2ccc(-c3ccc(C(F)(F)F)cc3)cc2)c2cccs2)C(=O)C1=O` (configuration not stated), 99%.

For `COc1cc(C(=O)NC2CC(C)(C)N(C)C(C)(C)C2)ccc1-c1cc2cc(Cl)c(Cl)cc2[nH]1`, the Inhibition was determined as 89%. On the same count and under the same terms, the result for `O=C(C=Cc1ccc(Cl)c(Cl)c1)NCCCCCN1CCC(CCNC(=O)c2cccc3ccccc23)CC1` reads 85%. On to `CCOc1cc(C(=O)NCCCN2CCCCC2C)ccc1-c1nc2cc(Cl)ccc2[nH]1` (configuration not stated), for which the Inhibition turned out to be 89%. Still for that read-out and setting: the result for `Oc1ccccc1CN(CCCN(Cc1ccccn1)Cc1ccccc1O)Cc1ccccn1` reads 92%. On the same count and under the same terms, the result for `COc1ccc2nccc([C@@H](O)CN3CCC(NCc4ccc5nnsc5c4)CC3)c2c1.O=C(O)C(=O)O` reads 99%; that for `CCCCCC(C)NC[C@@H](O)[C@H](Cc1ccccc1)NC(=O)c1cc(NCC)cc(N2CCCCS2(=O)=O)c1.Cl` (some centres not stated), 98%. Same read-out and setting: the result for `CN1CCN(S(=O)(=O)c2cccc(Nc3nccc(N(C)c4ccc5c(c4)nc(NC(=O)c4cccs4)n5C)n3)c2)CC1` reads 99%; that for `O=C(C=Cc1cn(-c2ccccc2)nc1-c1ccccc1)N1CCN(c2ccncc2)CC1`, 90%; that for `CCN1CCC(N(CCCCCCc2ccc(C(F)(F)F)cc2)C(=O)Cn2c(CCc3cccc(F)c3F)cc(=O)c3ccccc32)CC1.O=C(O)C(O)C(O)C(=O)O`, 88%. `CCCCNc1cc(C)nc(NCc2ccccc2)n1` yielded an Inhibition of 97%. Regarding `O=C(NC1CCCCC1)N(Cc1cccc(-c2ccc(CNCc3ccc4c(c3)OCO4)cc2)c1)C1CCN(Cc2ccccc2)CC1.O=C(O)C(F)(F)F`, the Inhibition is listed as 92%.

Consider `O=c1ccc(CNc2nc(NCCc3ccccc3)nc3ccc(Cl)cc23)c[nH]1`, for which the Inhibition is recorded as 99%.

In the case of `CN(C)CCCOc1ccc(CNCc2cccc(Oc3ccc(Cl)cc3)c2)cc1.O=C(O)C(F)(F)F`, the Inhibition is given as 100%. The compound `O=C(O)C(F)(F)F.OC1CCCN(Cc2cccc(-c3ccc(-c4nc5ccccc5[nH]4)cc3)c2)C1` (configuration not stated) gave an Inhibition of 85%. Regarding `COc1ccc(CCNC(=O)c2cc(C)ccc2O)cc1-c1ccc(C(C)(C)C)cc1`, the Inhibition was found to be 97%.

In the next assay the test system is Plasmodium falciparum. Put plainly: GSK_TCMDC: Inhibition of Plasmodium falciparum Dd2 in whole red blood cells, using parasite LDH activity as an index of growth. Test compounds present at 2uM. In kind it is functional.
For `Cc1ccc2c(c1)nc(N)n2C[C@H](O)c1ccccc1`, the Inhibition is listed as 74%. For the compound `CS(=O)(=O)CCNC(=O)c1ccc(-c2cc3c(Nc4ccc5c(cnn5Cc5ccccc5)c4)ncnc3cn2)o1.Cl`, the Inhibition amounted to 46%. Compound `CN1CCN(CCCN(Cc2csc(-c3ccc(CNCc4ccccc4)cc3)n2)C(=O)Nc2ccc3ccccc3c2)CC1.O=C(O)C(F)(F)F` yielded an Inhibition of 63%. Take `Cc1cc(NCCc2ccccc2)nc(NC(=N)Nc2cccc(F)c2)n1`: the Inhibition is listed as 0%.

For `O=C(Cn1c(CCc2cccc(F)c2F)cc(=O)c2cccnc21)N(CCn1ccnc1)Cc1ccc(-c2ccc(C(F)(F)F)cc2)cc1`, the Inhibition was determined as 62%. The same measure, in the same setting: the result for `OC(CNc1ccnc(Nc2cccc(Cl)c2)n1)c1cccc(C(F)(F)F)c1` (configuration not stated) reads 98%. Same read-out and setting: the result for `Nc1ncc(-c2cn[nH]c2)cc1-c1nc2ccc(Cl)cc2[nH]1` reads 100%. Regarding `O=C1NC(c2ccc(N3CCCCCC3)cc2)Nc2ccccc21` (configuration not stated), the Inhibition is 96%. Same read-out and setting: with `O=C(O)C(F)(F)F.c1ccc(CNCc2cccc(-c3csc(-c4nc5ccccc5[nH]4)c3)c2)cc1` the figure was 54%; with `CCCNC(=O)c1ccnc(-c2ccc(CNC3Cc4ccccc4C3)cc2)c1.O=C(O)C(F)(F)F`, 21%. On the same count and under the same terms, the result for `COc1ccc(CN2CCCN(Cc3cccc(C(=O)Nc4ccc(C)c(F)c4)c3)CC2)cc1.O=C(O)C(F)(F)F` reads 10%; that for `COc1ccc(CN2CCC(NCc3cccc(-n4ccnc4)c3)CC2)cc1.O=C(O)C(F)(F)F`, 93%; that for `Cc1[nH]c2ccc(NS(C)(=O)=O)cc2c1C1CCN(CCC2CCN(C(=O)/C=C/c3ccc(Cl)c(Cl)c3)CC2)CC1`, 94%. The same measure, in the same setting: with `Cl.Cn1ncc2c3c(CCN4CCC(NCc5ccc6c(c5)NC(=O)CO6)CC4)c(Cl)cnc3ccc21` the figure was 92%. Regarding `Nc1ncc(-c2ccsc2)cc1-c1nc2ccccc2[nH]1`, the Inhibition came to 8%.

`O=C(NCc1ccc(F)cc1)Nc1ccc(-c2cccc(-c3nc4cc(F)ccc4[nH]3)c2)cc1` came in with an Inhibition of 99%. Same read-out and setting: with `Cc1ccc2[nH]c(C3CCCNC3)c(-c3ccncc3)c2c1` (configuration not stated) the figure was 22%; with `O=C(/C=C/c1ccc(Cl)c(Cl)c1)NCCCCCN1CCC(n2c(=O)[nH]c3ccccc32)CC1`, 0%; with `Br.CCCc1cccc(OC)c1OCCCON1C(N)=NC(N)=NC1(C)C`, 97%. On to `Cc1cccc2sc(N(CCCn3ccnc3)C(=O)C=Cc3cccs3)nc12.Cl`, for which the Inhibition came to 9%. Compound `CN(C)CCCN(C)c1cccc2c1nc(-c1cccnc1)n2CCNCc1ccccc1.O=C(O)C(F)(F)F` registered an Inhibition of 88%.

Compound `Nc1nc(N)c2c(Oc3cccc4ccccc34)cccc2n1` yielded an Inhibition of 10%. On the same count and under the same terms, with `CN1CCC(c2nc(N)no2)C1.O=C(O)C(=O)O` (configuration not stated) the figure was 2%; with `COc1ccc2nccc([C@@H](O)CN3CCC(NCc4nc5c(OCc6ccccc6)cccc5[nH]4)CC3)c2c1.O=C(O)C(=O)O`, 34%.

Consider `CCN1CCN(C(=O)NC(C(=O)N(C)Cc2ccc(-c3ccc(C(F)(F)F)cc3)cc2)c2cccs2)C(=O)C1=O` (configuration not stated), for which the Inhibition is recorded as 95%. The same measure, in the same setting: the result for `COc1cc(C(=O)NC2CC(C)(C)N(C)C(C)(C)C2)ccc1-c1cc2cc(Cl)c(Cl)cc2[nH]1` reads 36%. The same measure, in the same setting: with `O=C(C=Cc1ccc(Cl)c(Cl)c1)NCCCCCN1CCC(CCNC(=O)c2cccc3ccccc23)CC1` the figure was 0%; with `CCOc1cc(C(=O)NCCCN2CCCCC2C)ccc1-c1nc2cc(Cl)ccc2[nH]1` (configuration not stated), 0%; with `Oc1ccccc1CN(CCCN(Cc1ccccn1)Cc1ccccc1O)Cc1ccccn1`, 92%. For the compound `COc1ccc2nccc([C@@H](O)CN3CCC(NCc4ccc5nnsc5c4)CC3)c2c1.O=C(O)C(=O)O`, the Inhibition is reported as 0%. Same read-out and setting: the result for `CCCCCC(C)NC[C@@H](O)[C@H](Cc1ccccc1)NC(=O)c1cc(NCC)cc(N2CCCCS2(=O)=O)c1.Cl` (some centres not stated) reads 79%; that for `CN1CCN(S(=O)(=O)c2cccc(Nc3nccc(N(C)c4ccc5c(c4)nc(NC(=O)c4cccs4)n5C)n3)c2)CC1`, 59%. On the same count and under the same terms, the result for `O=C(C=Cc1cn(-c2ccccc2)nc1-c1ccccc1)N1CCN(c2ccncc2)CC1` reads 20%; that for `CCN1CCC(N(CCCCCCc2ccc(C(F)(F)F)cc2)C(=O)Cn2c(CCc3cccc(F)c3F)cc(=O)c3ccccc32)CC1.O=C(O)C(O)C(O)C(=O)O`, 82%; that for `CCCCNc1cc(C)nc(NCc2ccccc2)n1`, 37%. Turning to `O=C(NC1CCCCC1)N(Cc1cccc(-c2ccc(CNCc3ccc4c(c3)OCO4)cc2)c1)C1CCN(Cc2ccccc2)CC1.O=C(O)C(F)(F)F`, the Inhibition stood at 59%.

Compound `O=c1ccc(CNc2nc(NCCc3ccccc3)nc3ccc(Cl)cc23)c[nH]1` gave an Inhibition of 16%. The same measure, in the same setting: the result for `CN(C)CCCOc1ccc(CNCc2cccc(Oc3ccc(Cl)cc3)c2)cc1.O=C(O)C(F)(F)F` reads 30%. Still for that read-out and setting: the result for `O=C(O)C(F)(F)F.OC1CCCN(Cc2cccc(-c3ccc(-c4nc5ccccc5[nH]4)cc3)c2)C1` (configuration not stated) reads 16%; that for `COc1ccc(CCNC(=O)c2cc(C)ccc2O)cc1-c1ccc(C(C)(C)C)cc1`, 94%.
